The values below come from the supplement of paper PMC7366291.

Counter-ions that a name gives are not always drawn. ± gives the standard deviation or the standard deviation of the averaged measurements.

Conditions in all cases: 25 µM; exposure: 24-48 hpf
For assay [1], the system named is Danio rerio Tg(wt1b:EGFP) embryo, pronephros. The assay can be described thus: glomerular separation, fold change vs DMSO control; higher = glomeruli further apart (abnormal). Summed up: (§1)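 Features are reported as fold changes against the mean of same-day DMSO-treated embryos. Before that, values more than 2 SD away from the feature mean were excluded. The embryos, dechorionated Tg(wt1b:EGFP) zebrafish, had been exposed from 24 to 48 hpf at 28.5°C to 25 μM compound in 0.5% DMSO in HEPES-buffered E3 with 0.003% PTU, and distances and angles came from 16 manually set points on maximum projections of dorsal pronephros images in Fiji.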

The test system is the same in assay [2]. Description: glomerular width (mean of left and right), fold change vs DMSO control; higher = wider glomerulus. Summed up: as §1
For assay [3] the test system is unchanged. Description: fraction of imaged embryos annotated as normal kidney; higher = less nephrotoxic; extreme values may be limits of the assay. Summed up: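 Embryos of the Tg(wt1b:EGFP) zebrafish line were dechorionated and held in 12-well plates with 25 μM compound in 0.5% DMSO and 5 mM HEPES-buffered E3 containing 0.003% PTU, from 24 to 48 hpf at 28.5°C. Larvae were then anaesthetised with tricaine, set dorsal side up in agarose-filled 96-well plates, and their pronephroi imaged by widefield fluorescence at 470 nm over 10 z-slices. Each value is the fraction of embryos per treatment placed in the normal-kidney category after manual annotation of maximum projections.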

Assay [4] has the same test system. Description: pronephric angle neck segment to proximal convoluted tubule (mean of left and right), fold change vs DMSO control; higher = larger pronephric angle. A digest of the protocol:
as §1

As to `O=C(NCC(O)CO)c1c(I)c(C(=O)NCC(O)CO)c(I)c(N(CCO)C(=O)CO)c1I` (stereo unspecified) [Ioversol], the glomerular separation in assay [1] was 0.777 ± 0.33. The compound further gave a glomerular width in assay [2] of 1.07 ± 0.063. Further, the “fraction of imaged embryos annotated as normal kidney” value (“fraction of imaged embryos annotated” below) in assay [3] was found to be 0.833. Besides, in assay [4], the “pronephric angle neck segment” value came out at 0.9813 ± 0.0048.
Turning to `CN[C@@H]1[C@H](O[C@H]2[C@H](O[C@H]3[C@H](O)[C@@H](O)[C@H](NC(=N)N)[C@@H](O)[C@@H]3NC(=N)N)O[C@@H](C)[C@]2(O)CO)O[C@@H](CO)[C@H](O)[C@H]1O` [Dihydrostreptomycin sulfate], in assay [1], the glomerular separation is 0.844 ± 0.18. The compound further had a glomerular width in assay [2] of 1.0469 ± 0.00096. In assay [3], the “fraction of imaged embryos annotated” value came out at 0.667. For the same compound, the “pronephric angle neck segment” value in assay [4] was found to be 0.975 ± 0.048.
In the case of `OC(CCN1CCCCC1)(c1ccccc1)c1ccccc1` [Pridinol methanesulfonate salt], the glomerular separation in assay [1] amounted to 0.797 ± 0.22. The compound also yielded a glomerular width in assay [2] of 1.02 ± 0.06. The “fraction of imaged embryos annotated” value in assay [3] was determined as 1. The “pronephric angle neck segment” value in assay [4] came out at 0.986 ± 0.089.
`Cn1c(=O)c2c(ncn2CCO)n(C)c1=O` [Etofylline] had a glomerular separation in assay [1] of 0.926 ± 0.37. Moreover, in assay [2], the glomerular width amounted to 0.951 ± 0.023. Moreover, the “fraction of imaged embryos annotated” value in assay [3] was determined as 0.917. For the same compound, the “pronephric angle neck segment” value in assay [4] came to 0.9776 ± 0.00038.
In assay [1], `CC(=O)/N=c1/sc(S(N)(=O)=O)nn1C` [Methazolamide] displayed a glomerular separation of 0.898 ± 0.5. Further, the glomerular width in assay [2] came to 1.14 ± 0.06. In addition, in assay [3], the “fraction of imaged embryos annotated” value was 0.636. Besides, in assay [4], the “pronephric angle neck segment” value was 1.02 ± 0.014.
Compound `CC(C)(C)NC(=O)[C@@H]1CN(Cc2cccnc2)CCN1C[C@@H](O)C[C@@H](Cc1ccccc1)C(=O)N[C@H]1c2ccccc2C[C@H]1O` [Indinavir sulfate] returned a glomerular separation in assay [1] of 1.35 ± 0.6. The same compound returned a glomerular width in assay [2] of 0.851 ± 0.062. In addition, in assay [3], the “fraction of imaged embryos annotated” value was determined as 1. In addition, in assay [4], the “pronephric angle neck segment” value is 1.101 ± 0.002.
Turning to `CN1C(C(=O)Nc2ccccn2)=C(O)c2ccccc2S1(=O)=O` [Piroxicam], in assay [1], the glomerular separation worked out at 6.43 ± 2.4. The glomerular width in assay [2] is 0.525 ± 0.012. The “fraction of imaged embryos annotated” value in assay [3] was found to be 0. The “pronephric angle neck segment” value in assay [4] is 1.78 ± 0.095.
The corresponding values for `C[N+](C)(C)CCCCCC[N+](C)(C)C` [Hexamethonium dibromide dihydrate] are 0.932 ± 0.3, 1.09 ± 0.035, 0.667 and 0.997 ± 0.041.
The like results for `CNC(=C[N+](=O)[O-])NCCSCc1csc(CN(C)C)n1` [Nizatidine] were, in that order, 0.966 ± 0.41, 0.9023 ± 0.0037, 0.917 and 1.01 ± 0.043.
The corresponding values for `C=CC[N@@+]12CC[C@@]34c5ccccc5N5/C=C6/[C@H]7C[C@H]8[C@@]9(CC[N@@+]8(CC=C)C/C7=C/CO)c7ccccc7N(/C=C(/[C@@H](C[C@@H]31)/C(=C\CO)C2)[C@H]54)[C@@H]69` [Alcuronium chloride] are 1.23 ± 0.57, 1.03 ± 0.052, 0.833 and 0.958 ± 0.03.
In assay [1], `CC(C)(C)NCC(O)c1cc(O)cc(O)c1` (stereo unspecified) [Terbutaline hemisulfate] returned a glomerular separation of 1.1 ± 0.36. Besides, in assay [2], the glomerular width was 1 ± 0.029. For the same compound, the “fraction of imaged embryos annotated” value in assay [3] is 0.75. Also, the “pronephric angle neck segment” value in assay [4] was determined as 1.01 ± 0.039.
The corresponding values for `C=C1c2c(Cl)ccc(O)c2C(=O)C2=C(O)[C@]3(O)C(=O)C(C(N)=O)=C(O)[C@@H](N(C)C)[C@@H]3[C@@H](O)[C@H]12.O=C(O)c1cc(S(=O)(=O)O)ccc1O` [Meclocycline sulfosalicylate] are 1.02 ± 0.24, 1.09 ± 0.091, 0.917 and 0.9562 ± 0.0078.
The like results for `C[C@]12C=CC(=O)C=C1CC[C@H]1[C@@H]3C[C@@H](O)[C@](O)(C(=O)CO)[C@@]3(C)C[C@H](O)[C@@]12F` [Triamcinolone] were, in that order, 1.19 ± 0.58, 1.23 ± 0.034, 0.75 and 1.119 ± 0.0058.
The like results for `CN1CCCC(CC2c3ccccc3Sc3ccccc32)C1` (stereo unspecified) [Metixene hydrochloride] were, in that order, 0.961 ± 0.25, 1 ± 0.021, 1 and 0.953 ± 0.044.
In turn, `COc1ccccc1N1CCN(CCCNc2cc(=O)n(C)c(=O)n2C)CC1` [Urapidil hydrochloride] came in with a glomerular separation in assay [1] of 1.09 ± 0.36. For the same compound, the glomerular width in assay [2] amounted to 0.969 ± 0.025. In addition, the “fraction of imaged embryos annotated” value in assay [3] worked out at 0.917. In addition, the “pronephric angle neck segment” value in assay [4] came out at 1.02 ± 0.025.
`Cn1c(=O)c2c(ncn2C)n(C)c1=O` [Caffeine]: in assay [1], the glomerular separation is 0.852 ± 0.19. For the same compound, the glomerular width in assay [2] came out at 0.921 ± 0.018. Also, the “fraction of imaged embryos annotated” value in assay [3] was 0.9. Also, the “pronephric angle neck segment” value in assay [4] was 1.05 ± 0.099.
The corresponding values for `COc1cc([S+](C)[O-])ccc1-c1nc2cccnc2[nH]1` (stereo unspecified) [Sulmazole] are 0.979 ± 0.27, 1.05 ± 0.015, 0.833 and 0.9818 ± 0.0097.
In assay [1], `Nc1nc2n[nH]nc2c(=O)[nH]1` [Azaguanine-8] showed a glomerular separation of 0.905 ± 0.36. Moreover, the glomerular width in assay [2] stood at 1 ± 0.058. Also, in assay [3], the “fraction of imaged embryos annotated” value turned out to be 0.833. Further, the “pronephric angle neck segment” value in assay [4] amounted to 0.984 ± 0.02.
`C/C(=C(\CCOP(=O)(O)O)SC(=O)c1ccccc1)N(C=O)Cc1cnc(C)nc1N` [Benfotiamine]: the glomerular separation in assay [1] came out at 1.54 ± 0.89. In assay [2], this compound had a glomerular width of 0.995 ± 0.021. In addition, in assay [3], the “fraction of imaged embryos annotated” value was 0.75. Also, the “pronephric angle neck segment” value in assay [4] is 0.949 ± 0.013.
The like results for `C[C@@H]1C[C@H]2[C@@H]3C[C@H](F)C4=CC(=O)C=C[C@]4(C)[C@@]3(F)[C@@H](O)C[C@]2(C)[C@@]1(O)C(=O)CO` [Flumethasone] were, in that order, 0.902 ± 0.3, 1.28 ± 0.012, 0.417 and 0.977 ± 0.049.
The corresponding values for `O=C(OCC(O)CO)c1ccccc1Nc1ccnc2cc(Cl)ccc12` (stereo unspecified) [Glafenine hydrochloride] are 1.05 ± 0.26, 1.02 ± 0.04, 0.833 and 1.02 ± 0.017.
The corresponding values for `COc1ccc(-c2cc(=O)c3c(O)cc(O[C@@H]4O[C@H](CO[C@@H]5O[C@@H](C)[C@H](O)[C@@H](O)[C@H]5O)[C@@H](O)[C@H](O)[C@H]4O)cc3o2)cc1O` [Diosmin] are 1.06 ± 0.42, 0.996 ± 0.011, 0.727 and 0.974 ± 0.032.
For `CC[N+](C)(C)Cc1ccccc1Br` [Bretylium tosylate], in assay [1], the glomerular separation was 0.631 ± 0.23. The compound also gave a glomerular width in assay [2] of 0.9664 ± 0.0094. Moreover, the “fraction of imaged embryos annotated” value in assay [3] stood at 1. Moreover, in assay [4], the “pronephric angle neck segment” value was determined as 0.982 ± 0.028.
The corresponding values for `NS(=O)(=O)c1cc2c(cc1C(F)(F)F)NC(Cc1ccccc1)NS2(=O)=O` (stereo unspecified) [Bendroflumethiazide] are 1.15 ± 0.68, 0.896 ± 0.043, 0.875 and 1.09 ± 0.083.
The corresponding values for `NS(=O)(=O)c1cc2c(cc1Cl)NC(CC1CCCC1)NS2(=O)=O` (stereo unspecified) [Cyclopenthiazide] are 0.818 ± 0.23, 0.935 ± 0.03, 1 and 1 ± 0.012.
The corresponding values for `CNCC[C@@H](Oc1ccccc1C)c1ccccc1` [Tomoxetine hydrochloride] are 1.04 ± 0.55, 0.979 ± 0.023, 0.75 and 1 ± 0.022.
In turn, `CCN(CC)CCCC(C)Nc1c2ccc(Cl)cc2nc2ccc(OC)cc12` (stereo unspecified) [Quinacrine dihydrochloride hydrate] had a glomerular separation in assay [1] of 0.766 ± 0.2. This compound came in with a glomerular width in assay [2] of 1.01 ± 0.016. In addition, the “fraction of imaged embryos annotated” value in assay [3] was 0.75. For the same compound, the “pronephric angle neck segment” value in assay [4] amounted to 0.971 ± 0.021.
In the case of `Clc1ccc2c(c1)C(N1CCNCC1)=Nc1ccccc1O2` [Amoxapine], the glomerular separation in assay [1] was found to be 1.04 ± 0.33. Further, in assay [2], the glomerular width was 0.9699 ± 0.0014. Also, in assay [3], the “fraction of imaged embryos annotated” value came to 0.75. In assay [4], the “pronephric angle neck segment” value was determined as 1.02 ± 0.039.
The like results for `CCn1cc(C(=O)O)c(=O)c2cnc(N3CCCC3)nc21` [Piromidic acid] were, in that order, 0.725 ± 0.31, 0.909 ± 0.021, 0.9 and 1 ± 0.008.
In the case of `CCc1cccc(CC)c1NC(=O)CN(CC(=O)O)CC(=O)O` [Etifenin], in assay [1], the glomerular separation worked out at 1.34 ± 0.55. The glomerular width in assay [2] was found to be 1.052 ± 0.01. In addition, in assay [3], the “fraction of imaged embryos annotated” value was found to be 0.667. Further, in assay [4], the “pronephric angle neck segment” value came out at 1.01 ± 0.015.
The like results for `OC(CCN1CCCCC1)(c1ccccc1)C1CCCCC1` (stereo unspecified) [Trihexyphenidyl-D,L Hydrochloride] were, in that order, 0.867 ± 0.41, 0.97 ± 0.04, 0.833 and 0.985 ± 0.056.
In assay [1], `CC(CN1c2ccccc2Sc2ccccc21)N(C)C` (stereo unspecified) [Promethazine hydrochloride] had a glomerular separation of 0.666 ± 0.15. Also, the glomerular width in assay [2] came to 0.9984 ± 0.0084. Moreover, in assay [3], the “fraction of imaged embryos annotated” value was found to be 0.833. Further, the “pronephric angle neck segment” value in assay [4] was found to be 0.994 ± 0.068.
The corresponding values for `Nc1ccc(S(=O)(=O)Nc2ncccn2)cc1` [Sulfadiazine] are 0.947 ± 0.41, 1.03 ± 0.031, 0.917 and 0.9587 ± 0.0092.
The like results for `COc1ccc(-c2ccc3cc(C(=O)O)ccc3c2)cc1C12CC3CC(CC(C3)C1)C2` [Adapalene] were, in that order, 0.97 ± 0.49, 0.993 ± 0.012, 0.833 and 1.1 ± 0.0022.
